The values below come from PubChem BioAssay AID651725 (National Center for Advancing Translational Sciences (NCATS), 2012).

Hit rate of the full screen: of about 360,000 compounds, about 2,000 (0.56%) were called active. About 2% were inconclusive and are not listed. Cut-off read from the data, not from the text of the source: active = activity change below about -65%; inconclusive = mostly about -30% to -63%; inactive = weaker than that. The full list was thinned out, with actives kept by preference.
% is set by controls: 0 for no effect and ±100 for the full control effect.

Chain of Homeobox protein SIX1 (Homo sapiens) + Protein phosphatase EYA2 (Homo sapiens) (O00167 whole entry, looked up): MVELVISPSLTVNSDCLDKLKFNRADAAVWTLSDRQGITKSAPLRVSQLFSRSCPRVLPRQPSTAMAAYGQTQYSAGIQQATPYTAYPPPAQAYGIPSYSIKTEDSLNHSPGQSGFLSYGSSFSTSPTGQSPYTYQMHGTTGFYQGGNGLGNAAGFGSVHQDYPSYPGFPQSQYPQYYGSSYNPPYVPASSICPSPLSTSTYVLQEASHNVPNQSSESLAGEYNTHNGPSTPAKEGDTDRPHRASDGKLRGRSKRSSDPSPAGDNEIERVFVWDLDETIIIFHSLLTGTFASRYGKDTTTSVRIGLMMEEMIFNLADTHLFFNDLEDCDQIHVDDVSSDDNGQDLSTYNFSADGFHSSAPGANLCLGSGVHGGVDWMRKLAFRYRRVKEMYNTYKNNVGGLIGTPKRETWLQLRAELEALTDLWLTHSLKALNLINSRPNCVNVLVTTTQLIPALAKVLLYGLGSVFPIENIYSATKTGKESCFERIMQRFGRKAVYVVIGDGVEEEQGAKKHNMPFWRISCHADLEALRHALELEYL
Chain of Homeobox protein SIX1 (Homo sapiens) + Protein phosphatase EYA2 (Homo sapiens) (Q15475 whole entry, looked up): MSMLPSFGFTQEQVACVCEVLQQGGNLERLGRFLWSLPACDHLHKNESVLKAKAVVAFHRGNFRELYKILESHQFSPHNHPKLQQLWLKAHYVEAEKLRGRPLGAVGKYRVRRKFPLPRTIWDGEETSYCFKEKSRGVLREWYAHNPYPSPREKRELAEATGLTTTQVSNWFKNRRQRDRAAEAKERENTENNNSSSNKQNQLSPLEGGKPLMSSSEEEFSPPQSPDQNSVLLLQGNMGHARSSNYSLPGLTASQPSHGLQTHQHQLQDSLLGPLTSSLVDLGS

This experiment has as its target Homeobox protein SIX1 (Homo sapiens) + Protein phosphatase EYA2 (Homo sapiens) (UniProt Q15475+O00167). Kind of experiment: qHTS Assay for Inhibitors of the Six1/Eya2 Interaction. Particulars: AlphaScreen GST-Six1/His-Eya2 binding, biochemical; stronger effect = lower value. In outline:
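Homogeneous AlphaScreen proximity assay pairing GST-Six1 with His-tagged Eya2 (added as 5X mix: 250 nM and 500 nM) in 50 mM Tris pH 8.0, 300 mM NaCl, 1 mM TCEP. Glutathione donor and nickel acceptor beads; 1 h, 37 °C, dark.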
Regarding `COc1cccc(-n2c(SCC(=O)NC3CCS(=O)(=O)C3)nc3ccccc3c2=O)c1` (stereo unspecified), the activity change was -0.378% (inactive). As to `CC(C)CCNC(=O)C(C)N(C(=O)Cn1nnc(-c2ccc(F)cc2)n1)C1CCCC1` (stereo unspecified), the activity change was 4.65% (inactive). The result for `Cc1ccc(-n2ncc3c(Nc4cccc(C(=O)O)c4)ncnc32)cc1` reads -66.4% (active); that for `CC/C(O)=N\S(=O)(=O)c1ccc(N=NN(C)C)cc1`, 0% (inactive); that for `CCCOc1ccc(Cc2c(O)nc(N)[nH]c2=O)cc1C`, -5.12% (inactive). As for `COCCNC(=O)CCCn1c(=O)c2ccccc2n(Cc2cccc([N+](=O)[O-])c2)c1=O`, the activity change was 4.87% (inactive). Turning to `Cc1cc(=O)[nH]c(N/N=C/c2c(C)nn(-c3ccccc3Cl)c2Cl)n1`, the activity change was 1.43% (inactive). Regarding `Cc1ccc(-c2cnc(C(O)c3cccc(C)c3C)[nH]2)cc1` (stereo unspecified), the activity change was -9.73% (inactive). As to `O=C(NCCc1ccco1)c1nn(Cc2ccccc2)c(=O)c2ccccc12`, the activity change is -4.25% (inactive). For the compound `CCC(C(=O)NC(C)(C)C)n1c(-c2ccccc2)nc2ccccc21` (stereo unspecified), the activity change is 2.19% (inactive). As for `CCCCCCCCN1C(=O)[C@H](CC(=O)NCC23CC4CC(CC(C4)C2)C3)C[C@@]2(C(=O)OC)CCCCC=C12`, the activity change was -0.139% (inactive).

Regarding `Cc1nc2ccccc2nc1N/N=C/c1ccc(O)cc1O`, the activity change was -69.1% (active).

Regarding `COC(=O)C1=C(C)NC(=O)/C1=C/c1ccc(CNS(=O)(=O)c2ccc(C)cc2)o1`, the activity change is -8.38% (inactive). On to `COC(=O)[C@@]1(Sc2ccc(C)cc2)CC(=O)N(c2cccc(SC)c2)[C@@H]1c1ccccc1`, for which the activity change is -16.4% (inactive). For `COc1cccc(/C=N/NC(=O)c2[nH]nc3c2CCc2ccccc2-3)c1O`, the activity change is -65.7% (active). Regarding `O=C(N[C@H]1CC[C@H](CC(=O)N2CCCCC2)O[C@@H]1CO)c1cccc(F)c1`, the activity change was -8.77% (inactive). Then `CC1CN(C(=O)c2cccc(NS(=O)(=O)c3ccc(Br)cc3)c2)CC(C)O1` (stereo unspecified), with -2.46% (inactive); and `O=C(O)c1ccc2c3c(cccc13)C(=O)N(OS(=O)(=O)c1ccccc1)C2=O`, with -77.1% (active). Consider `Cc1nc2ccccc2c(C(=O)O)c1-c1ccccn1`, for which the activity change was 7.28% (inactive). Then `CCOC(=O)N1CCN(C(c2cccnc2)c2ccc3cccnc3c2O)CC1` (stereo unspecified), with -88.9% (active). As to `Cc1cc(C)n2c(Nc3c(C)cccc3C)c(CCc3ccccc3)nc2n1`, the activity change is -0.972% (inactive).

With `NC(=O)C1CCN(C(=O)COc2cccc3cccnc23)CC1`, the activity change was 8.87% (inactive). The result for `COc1cc(/C=N/NC(=O)c2cccnc2)ccc1OC(=O)c1cccc(Br)c1` reads -6.91% (inactive). On to `COC(=O)c1ccc(NC(=O)CSc2nc(N)c(NC(=O)c3ccc(Br)o3)c(=O)[nH]2)cc1`, for which the activity change is -66.4% (active).

For the compound `CCCC(C(=O)OCCN(CC)CC)(c1ccccc1)c1ccccc1`, the activity change is -20.2% (inactive).

For the compound `CC(C)NC(=O)C(=O)NCCCOC(C)C`, the activity change is 7.72% (inactive). With `CCC1OC(C2CC2)CC2=C1C(=O)OC(C)(C)O2` (stereo unspecified), the activity change was -0.697% (inactive).

For `O=C(CCCO)N/N=C/c1cc(Br)ccc1O`, the activity change is -68.6% (active). `Nc1c(C(=O)c2cccs2)sc2nsc(SCCN3CCCCC3)c12`: the activity change was 19.7% (inactive). Take `CCC(C(=O)Nc1c(C)cccc1C)n1c(-c2cc(C)cs2)nc2ccccc21` (stereo unspecified): the activity change was 4.28% (inactive). On to `COC(=O)C[C@@H]1C=C[C@@H](NS(=O)(=O)c2cccc(OC)c2)[C@@H](CO)O1`, for which the activity change was -2.42% (inactive). For the compound `COc1ccc(-n2c(O)c(C=NCC(c3ccco3)N3CCCC3)c3ccccc3c2=O)cc1OC` (stereo unspecified), the activity change was -13% (inactive).

On to `O=[N+]([O-])c1ccc(C=Nc2ccc(Cl)cc2Cl)s1`, for which the activity change was -73.2% (active). The result for `C/C(=N/Nc1ccc(Cl)cc1)c1cnnc(-c2ccccc2)n1` reads 9.69% (inactive); that for `CC(C)(C)NC(=O)C(CCc1ccccc1)n1c(=O)c(-c2ccccc2)nc2ccccc21` (stereo unspecified), 7.94% (inactive). Regarding `CCc1c(-c2ccc(F)cc2)ncn1Cc1cccc(-c2ccccc2)c1`, the activity change was -29.6% (inactive).

Regarding `COc1ccc(OC)c(CN2C(=O)CCC2(C)c2nnnn2Cc2ccccc2)c1` (stereo unspecified), the activity change was 0.523% (inactive). Consider `COC(=O)c1ccc2nc(-c3cccc(Br)c3)c(Cc3ccccc3C(F)(F)F)n2c1`, for which the activity change is -10.3% (inactive). Regarding `O=C1COc2ccc(S(=O)(=O)NCCc3ccc(Cl)cc3)cc2N1`, the activity change was 6.96% (inactive).

In the case of `COc1ccc(N2c3ccccc3CN(Cc3ccccc3)[C@@H](C)[C@H]2Cc2ccc(-c3ccccc3)cc2)cc1`, the activity change was -12.3% (inactive). Then `COc1ccc2c(c1)c(=Cc1ccc(N(C)C)cc1)c1cc(-c3ccccc3)[n+](C)n12`, with -69.4% (active).

With `Cc1ccc(S(=O)(=O)N2CCC(N3CCCCCC3)CC2)cc1`, the activity change was -10.2% (inactive).

Take `COc1cc(CC(=O)N2CCC(n3nccc3NC(=O)C3CC3)CC2)cc(OC)c1OC`: the activity change is -0.446% (inactive). `Oc1ccc2ccccc2c1N=Nc1nccs1`: the activity change was -81.4% (active). In the case of `O=[N+]([O-])c1ccccc1S(=O)(=O)Nc1cccc2cccnc12`, the activity change is -91.7% (active).

In the case of `COC(=O)[C@@]12C[C@@H](CC(=O)N3CCCCC3)C(=O)N(Cc3ccc4c(c3)OCO4)C1=CCC(C)(C)C2`, the activity change was -15.9% (inactive). With `O=C(C(=O)N1CCC(c2ccccc2)CC1)c1ccccc1`, the activity change was -2.34% (inactive). Regarding `COc1ccc(C(=O)C(OP(=O)(OC)OC)c2ccccc2OC)cc1` (stereo unspecified), the activity change is 2.49% (inactive). For `O=C(NCCN1C(=O)C2C3C=CC(C3)C2C1=O)Nc1ccccn1` (stereo unspecified), the activity change is 2.02% (inactive).

For `O=C(N/N=C/c1cc([N+](=O)[O-])ccc1O)/C(=C\c1cccs1)NC(=O)c1ccccc1`, the activity change was -90.3% (active). Take `O=C(CSc1cccc2cccnc12)N/N=C/c1cccnc1`: the activity change was -80.7% (active). As for `O=C(CSc1nnc(-c2ccncc2)o1)Nc1cccc(Cl)c1`, the activity change was -1.81% (inactive). Then `COc1ccc(Cc2nnc(N/N=C/c3ccccc3O)[nH]c2=O)cc1OC`, with -85.7% (active).

As for `CCOC(=O)C1C(C)C(C(C)(C)C)N(S(=O)(=O)c2ccc(C)cc2)C1c1ccccc1` (stereo unspecified), the activity change was 6.65% (inactive). The result for `CCCc1nc2ccccc2n1C(C)C(=O)NC(C)(C)C` (stereo unspecified) reads -4.69% (inactive); that for `O=C(CNC(=O)c1cccnc1)N/N=C/c1cc(Br)c(O)c(Br)c1`, -6.06% (inactive); that for `CC1(C)OC(=O)C2=C(C[C@@H](C3CC3)O[C@H]2CCc2cccc(Cl)c2)O1`, 7.67% (inactive). The result for `Cc1c(NS(=O)(=O)c2ccc(NC3CCCC3)c([N+](=O)[O-])c2)c(=O)n(-c2ccccc2)n1C` reads -0.483% (inactive); that for `CCCc1c(C(=O)Nc2ccc(F)cc2)cnn1-c1ccccc1`, 1.46% (inactive); that for `CCCCNC(=O)C[C@@H]1C[C@@]2(C(=O)OC)CC(C)(C)CC=C2N(Cc2ccco2)C1=O`, -8.69% (inactive). `Cc1cccc(-n2cnc(C(=O)Nc3cccnc3)c2)n1`: the activity change was 26.5% (inactive). Consider `O=C(Oc1cccnc1)c1cc2ccccc2oc1=O`, for which the activity change is -76% (active).

`COC(=O)c1ccc2nc(-c3ccccc3)c(Cc3ccc(OC)cc3C)n2c1`: the activity change was 0.0747% (inactive). For `CC(C)(C)OC(=O)NCCCCCNC(=O)c1nc[nH]c1C(=O)NCc1ccccc1`, the activity change was -0.665% (inactive). Take `O=S1(=O)CC(N2CCN(Cc3ccccc3F)CC2)CN1Cc1cn(Cc2cccc(C(F)(F)F)c2)nn1` (stereo unspecified): the activity change is 1.67% (inactive). Take `Cc1cccc(C)c1NC(=O)C(c1cccc(F)c1)N1CCN(C)CC1` (stereo unspecified): the activity change is 1.36% (inactive).

Consider `FC(F)(F)c1cccc(-c2nc3ccccc3n2C(c2ccccc2)c2nc3ccccc3[nH]2)c1` (stereo unspecified), for which the activity change was -13.3% (inactive).

As for `O=C(COC(=O)COc1cc(Cl)c(Cl)cc1Cl)NC1CC1`, the activity change was 3.24% (inactive). Take `CC(C)(C)C(=O)CSc1nc2ccccc2o1`: the activity change was 10% (inactive). With `COc1ccc(/C=N/N(C)C2=NS(=O)(=O)c3ccccc32)cc1OC`, the activity change was -67.9% (active). Take `CC(C)N1C(=O)c2ccccc2NC(=O)C1C(=O)NCc1cccs1` (stereo unspecified): the activity change is 0% (inactive). `CSCCC(NC(=O)c1ccco1)C(=O)Nc1cc(C)ccn1` (stereo unspecified): the activity change was -1.3% (inactive).

In the case of `O=C(C[C@H]1CC[C@H]2[C@@H](COC[C@H](O)CN2C(=O)c2ccccn2)O1)N1CCN(c2ccccc2)CC1`, the activity change is -7.33% (inactive). On to `COc1ccc(NC(=O)CCC(=O)Nc2cc(OC)c(NC(=O)c3ccco3)cc2OC)c(OC)c1`, for which the activity change was -72.1% (active). On to `Cc1ccc(C(=O)Nc2c(-c3ccccc3)[nH][nH]c2=O)cc1`, for which the activity change is 3.7% (inactive). Take `O=C1c2cccc3cccc(c23)C(=O)N1CCCCCc1n[nH]c(=S)o1`: the activity change is -80.1% (active). As to `CCOC(=O)[C@]12CCCC=C1N(CCC1=CCCCC1)C(=O)[C@H](CC(=O)NCCCCc1ccccc1)C2`, the activity change is -0.886% (inactive). Turning to `N#Cc1ccc(C(C(=O)NCc2ccccc2)n2c(=O)c(-c3ccco3)nc3ccccc32)cc1` (stereo unspecified), the activity change is 2.42% (inactive). For the compound `Nc1nnnn1/N=C/c1cccc(Br)c1`, the activity change is -1.52% (inactive). Take `COc1ccccc1NC(=O)COC(=O)COc1ccccc1F`: the activity change was 6.13% (inactive).

With `COc1ccc(-n2c(C)cc(C(=O)CN3C(=O)NC4(CCc5ccccc54)C3=O)c2C)cc1` (stereo unspecified), the activity change is -14.9% (inactive). Turning to `CC[C@]1(c2ccccc2OC)C(=O)N(C(=O)OC)N1C(=O)OC`, the activity change was -0.457% (inactive). As to `CCN(CC)CCNCC(=O)Nc1ccc(Oc2ccccc2)cc1`, the activity change was -5.73% (inactive).

Turning to `CCC(CC)C(C(=O)NC1CCCC1)N1CCN(c2cc(C)nc3ccccc23)CC1` (stereo unspecified), the activity change is 0.151% (inactive). Regarding `C/C(=N\Nc1ccc(Cl)nn1)c1ccccc1O`, the activity change was -71.4% (active). Then `COC(=O)[C@@]12C[C@@H](CC(=O)NCCCCc3ccccc3)C(=O)N(CCc3ccc(OC)c(OC)c3)C1=CCC(C)(C)C2`, with -8.99% (inactive). `O=C(CN1CCN(Cc2ccccc2)CC1)NC(c1ccccc1)c1ccccc1`: the activity change was -3.09% (inactive). On to `C=CCOCCN(C)C1=NS(=O)(=O)c2ccccc21`, for which the activity change is -3.42% (inactive). `O=C(Nc1ccccc1F)C1C2C=CC3(O2)C1C(=O)N(c1cccnc1)C3C(=O)NC1CCCCC1` (stereo unspecified): the activity change was 4.1% (inactive). Regarding `Cc1ccc(S(=O)(=O)NC2CCCCCC2)cc1`, the activity change was 8.84% (inactive).

For the compound `C=C1C(=O)OC2C1CCC(C)=CCCC1(C)OC21` (stereo unspecified), the activity change was 10.7% (inactive).
